Compound activity (PubChem)
In the library only some 0.82% were active in any assay of this set; here they are far more common.
Cardiac RTF inh: cardiac RTF calcium desensitization. 0.12% of 340,000 active. AID 493244. inhibition, % at 7.15 µM. IANBD-labeled cardiac RTF, Ca2+ fluorescence. P19429+P45379;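 active means inhibition above the mean inhibition of all tested compounds plus 3 SD, cut at about 17% in these data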;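 further: assay run at fixed EC70 calcium of 1.6 mM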
C-LANA FP: KSHV C-LANA DNA binding inhibition | MBP-C-LANA/FAM-LBS DNA binding, fluorescence polarization | inhibition, % at 9 µM | 0.078% of 340,000 active;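 active means highest replicate inhibition at or above 60% at 9 µM, even if other replicates fall short; inactive means all replicates below 60% inhibition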;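 further: 0% = neutral control wells and 100% = 4 µM acridine orange control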
RTF Ca sens act: increases calcium sensitivity of human cardiac regulated thin filaments. 0.24% of 340,000 active. AID 493008. activation, % at 7.2 µM. IANBD-labeled TnC RTF fluorescence at EC20 calcium; 0% EC20 calcium, 100% full calcium. P19429+P45379;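 active means activation above the mean over all tested compounds plus 3 SD, cut at about 30% in these data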;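 further: rise in fluorescence read as greater calcium sensitivity of cardiac thin filaments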
Keap1 Nrf2 FP: disrupts human Keap1 binding to Nrf2 peptide | Q14145 | Keap1 Kelch-Nrf2 peptide fluorescence polarization, 1536-well | inhibition, % at 9.4 µM | 0.15% of 340,000 active | AID 504523; in the data active means inhibition above about 12%;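 further: human Keap1 Kelch domain with fluorescein labeled Nrf2 9mer peptide probe; 0% = neutral control wells and 100% = peptide positive control; higher means more block of Keap1 binding to Nrf2 peptide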
Target sequence (Q14145 whole entry, looked up, the tested form may be a part): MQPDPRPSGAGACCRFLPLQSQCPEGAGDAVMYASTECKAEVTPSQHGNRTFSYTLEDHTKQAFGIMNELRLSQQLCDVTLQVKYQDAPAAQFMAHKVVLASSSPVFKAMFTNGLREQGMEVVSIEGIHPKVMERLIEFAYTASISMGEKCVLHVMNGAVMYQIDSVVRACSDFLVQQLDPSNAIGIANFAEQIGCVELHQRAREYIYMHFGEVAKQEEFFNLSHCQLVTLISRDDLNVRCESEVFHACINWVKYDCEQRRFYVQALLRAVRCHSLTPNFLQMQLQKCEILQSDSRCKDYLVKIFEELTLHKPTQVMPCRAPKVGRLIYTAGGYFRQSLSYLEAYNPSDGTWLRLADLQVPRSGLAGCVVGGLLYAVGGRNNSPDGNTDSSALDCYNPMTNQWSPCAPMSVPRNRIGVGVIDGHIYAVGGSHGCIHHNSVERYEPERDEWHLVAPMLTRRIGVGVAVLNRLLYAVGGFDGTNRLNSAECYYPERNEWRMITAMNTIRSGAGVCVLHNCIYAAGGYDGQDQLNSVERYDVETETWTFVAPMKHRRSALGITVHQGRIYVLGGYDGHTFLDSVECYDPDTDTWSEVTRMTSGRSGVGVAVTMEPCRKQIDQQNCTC
eLon inh: inhibits E. coli Lon protease. P0A9M0. purified E. coli Lon protease, fluorescence polarization. inhibition, % at 7.94 µM. 0.42% of 360,000 active; in the data active means inhibition above about 13%, passing the limit was not always enough;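 further: 0% = enzyme with probe and DMSO and 100% = no enzyme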
Active calls of the source: *; i = inactive; x = no result shown; + = active, no number.

SMILES	Cardiac RTF inh	C-LANA FP	RTF Ca sens act	Keap1 Nrf2 FP	eLon inh
CC(C(=O)N(C)C1CCS(=O)(=O)C1)N1C(=O)/C(=C/c2ccco2)SC1=S (stereo not given)	-8.3	-2.2	-4.2	-5.8	3.8
CC(=O)Nc1cc2c(cc1C(=O)C(C)C)OCCO2	-4.3	-0.7	-2.0	-1.7	-11.4
CC(=NNC(=O)c1ccncc1)c1ccc2ccccc2c1O	-65.9	-19.8	48.3*	-24.5	i
O=C(O)c1ccccc1-c1ccc(/C=C/c2cc(C(F)(F)F)[nH]c(=O)n2)o1	i	7.6	727.4*	-234.3	-140.7
COc1ccc(NC(C)=O)cc1NC(=O)CSc1nnc(-c2ccncc2)n1C	2.1	-1.1	-0.3	-6.0	7.6
Cc1cc(O)c2c(c1)C(=O)[C@@]13Oc4c5c(c(O)c6c(O)cc(C)cc46)C(=O)C[C@H](O)[C@H]5[C@@H]1[C@@H](O)CC(=O)C3=C2O	-16.7	-2.2	4.9	0.5	20.0*
CC(C)(C)NC(=O)C1(C)CCC(=O)N1C1CCN(Cc2ccccc2)CC1 (stereo not given)	x	x	x	x	-0.4
O=c1[nH]c(=S)[nH]c2nc(-c3ccccc3)cnc12	-6.0	-2.2	-1.7	1.2	-5.5
O=C(c1ccc(CNS(=O)(=O)c2ccc(F)cc2)cc1)N1CCCCCC1	x	x	x	x	-4.8
CCCCN1/C(=C/c2ccc3ccccc3[n+]2CC)Sc2ccccc21	x	-23.6	x	-8.5	-63.3
O=c1c(O)c(-c2cccs2)oc2ccc(Cl)cc12	-84.6	-0.1	36.1*	-0.5	-69.5
CCNC(=O)C1CCCN(C(=O)c2cc(OC)c(OC)c(OC)c2)CC1 (stereo not given)	x	x	x	x	4.1
CC(C)N1CCC1(C)C(=O)Nc1ccccc1OC(F)F (stereo not given)	x	x	x	x	6.2
CN1CCN(c2ccc(CNC(=O)C3(C)Cc4c(-c5ccc6c(c5)OCO6)ccnc4O3)cc2)CC1 (stereo not given)	x	x	x	x	-1.4
CCC(=O)/C=C1/Sc2ccccc2N1CC	-2.9	3.2	-0.7	1.9	-5.0
CCN(CC)c1ccc(/C=C(/C#N)C(=O)NCc2ccccc2)o1	-107.9	-13.5	110.6*	-146.7	i
Cc1ccc2nc(C(C)(C)C)c(Cc3cccc(F)c3)n2c1	x	x	x	x	-1.2
COC(=O)Cn1cc(/C=C/c2cc[n+](C)cc2)c2ccccc21	-116.9	-9.4	86.2*	-87.1	-212.7
CC1(OC(=O)C2CCCC2)C(=O)C=C2C=C(c3ccsc3)OC=C2C1=O (stereo not given)	-12.5	77.7*	-4.9	-2.3	-34.4
CCCNC(=O)Cn1c(=O)/c(=C/c2ccc(-c3ccc([N+](=O)[O-])cc3)o2)s/c1=C\C(=O)C(C)(C)C	-75.4	1.4	52.3*	-7.9	i
O=C1C(NS(=O)(=O)c2ccccc2)=C(N2CCN(c3ccc(F)cc3)CC2)C(=O)c2ccccc21	-1.9	1.7	0.6	0.0	-2.1
CC(=O)n1c(C=Nc2ccc(Cl)cc2)c(O)c2ccccc21	-0.7	3.1	38.0*	7.1	-7.9
COc1ccc(-c2cc(C(=O)OC3CCOC3=O)c3ccccc3n2)cc1 (stereo not given)	-1.4	0.6	-1.6	-1.8	-12.1
CCOc1ccccc1C1C(C#N)=C(N)SC(N)=C1C#N	-55.8	-0.3	29.8*	-40.2	-373.9
CCN(CC)c1ccc(/C=C(/C#N)C(=O)NC(C)C)o1	-81.3	-42.5	71.5*	-168.9	-453.4
SMILES	Cardiac RTF inh	C-LANA FP	RTF Ca sens act	Keap1 Nrf2 FP	eLon inh
N#C/C(=C\c1ccc(N2CCCCC2)o1)C(=O)Nc1cccc(Br)c1	-154.8	-5.3	146.0*	-8.8	i
CCOC(=O)C1=C[C@@H](C(C)(C)C)N(S(=O)(=O)c2ccccc2C)[C@H]1c1ccc(Cl)cc1	x	x	x	x	-2.0
CN1CCS/C1=C\C=C1/SC(=S)N(CC(=O)O)C1=O	-314.6	-95.1	267.9*	-424.1	i
N#CC1=C(N)Oc2cc(O)c(Cl)cc2C1c1cccnc1 (stereo not given)	-4.6	-8.2	5.0	-10.2	-56.5
CCN(CC)CCC12CC(C)OC1=Nc1ccccc1NC2=O (stereo not given)	x	x	x	x	-3.9
CC1=CC(=C(C#N)c2nc3ccccc3s2)C=C(C)N1c1ccc(F)cc1	-6.7	-2.9	110.3*	-1.8	-3.3
C[C@@H]1CN([C@@H](C)CO)C(=O)c2cc(C#Cc3ccccc3)cnc2O[C@H]1CN(C)C(=O)c1ccccc1F	x	x	x	x	-2.3
CC1=Nc2ccc(C)c3nc(C)cc(c23)N1c1ccc(C)cc1	-19.7	-0.6	-0.1	5.6	-10.4
